USP28 block – inhibitors of human USP28 deubiquitinase; Ubiquitin carboxyl-terminal hydrolase 28 (Homo sapiens), Q96RU2; purified USP28, Ub-rhodamine cleavage fluorescence, 30 min; inhibition, % at 25 µM; 3% of 47,000 active; AID 1645857, 2021
Target sequence (Q96RU2 whole entry, looked up): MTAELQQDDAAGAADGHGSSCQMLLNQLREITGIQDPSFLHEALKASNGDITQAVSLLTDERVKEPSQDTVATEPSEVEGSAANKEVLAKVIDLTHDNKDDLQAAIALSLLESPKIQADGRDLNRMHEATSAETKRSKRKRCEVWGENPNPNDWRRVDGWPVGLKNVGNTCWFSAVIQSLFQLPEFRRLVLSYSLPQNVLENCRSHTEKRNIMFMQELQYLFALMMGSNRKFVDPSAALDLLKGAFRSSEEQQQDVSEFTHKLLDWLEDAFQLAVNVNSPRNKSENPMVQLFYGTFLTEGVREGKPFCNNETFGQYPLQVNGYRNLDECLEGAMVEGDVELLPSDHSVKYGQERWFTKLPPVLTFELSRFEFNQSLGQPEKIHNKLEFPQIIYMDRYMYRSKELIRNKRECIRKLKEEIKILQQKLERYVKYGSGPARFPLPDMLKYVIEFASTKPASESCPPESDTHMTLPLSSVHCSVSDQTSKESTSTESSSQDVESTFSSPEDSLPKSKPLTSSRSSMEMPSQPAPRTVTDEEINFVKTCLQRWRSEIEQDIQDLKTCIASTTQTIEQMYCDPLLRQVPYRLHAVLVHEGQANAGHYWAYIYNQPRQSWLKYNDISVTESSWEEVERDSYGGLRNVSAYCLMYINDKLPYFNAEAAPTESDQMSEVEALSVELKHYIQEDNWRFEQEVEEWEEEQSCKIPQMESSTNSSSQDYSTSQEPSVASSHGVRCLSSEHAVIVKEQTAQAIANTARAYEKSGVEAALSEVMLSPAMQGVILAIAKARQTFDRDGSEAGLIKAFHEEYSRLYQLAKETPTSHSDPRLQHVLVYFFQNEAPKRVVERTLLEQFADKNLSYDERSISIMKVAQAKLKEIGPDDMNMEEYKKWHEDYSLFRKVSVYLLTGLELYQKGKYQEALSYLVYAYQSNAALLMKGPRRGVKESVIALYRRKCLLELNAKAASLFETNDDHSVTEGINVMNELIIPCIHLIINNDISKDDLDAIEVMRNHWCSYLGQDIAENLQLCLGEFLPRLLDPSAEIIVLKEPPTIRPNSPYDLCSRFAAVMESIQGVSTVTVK
USP30 block – inhibitors of human USP30 deubiquitinase; Ubiquitin carboxyl-terminal hydrolase 30 (Homo sapiens), Q70CQ3; purified USP30, Ub-rhodamine cleavage fluorescence; inhibition, % at 25 µM; 5.3% of 47,000 active; AID 1645860, 2021
USP8 block – inhibitors of human USP8 deubiquitinase | 4.2% of 47,000 active | inhibition, % at 20 µM | AID 1645853, 2021 | purified USP8, Ub-rhodamine cleavage fluorescence, 30 min
USP17 block – inhibitors of human USP17 deubiquitinase | Ubiquitin carboxyl-terminal hydrolase 17-like protein 5 (Homo sapiens), A8MUK1 | AID 1645855, 2021 | inhibition, % at 50 µM | 6.5% of 47,000 active | purified USP17, Ub-rhodamine cleavage fluorescence, 3 h
* marks the source's active call; other numbers are inactive results; i = inactive; . = not tested or not shown. Most compounds without a hit are left out; they make up all but 13% or so of the library. Rule as the data show it: active = inhibition above about 30%; inactive = the rest.

SMILES	USP28 block	USP30 block	USP8 block	USP17 block
C[C@@H](C(=O)NCc1ccc(F)cc1)N1C(=O)N2CCc3c([nH]c4ccccc34)[C@@]2(C)C1=O	36*	46*	-7	59*
COc1cccc(C(=O)Oc2ccc3c(=O)c(-c4ccc(OC)c(OC)c4)coc3c2)c1	-4	12	4	79*
COC[C@H]1CCCN1C(=O)CC[C@H]1CNC(=O)[C@@H]2[C@@H](CCN2Cc2csnn2)N1C	14	-19	31*	-51
Clc1ccc(Cn2c(C3CCCO3)nc3ccccc32)cc1 (configuration not stated)	14	14	1	.
c1ccc(-c2nnc3n2-c2ccccc2SC3)cc1	15	31*	11	17
COc1ccc(C(=O)Nc2ccc3c(c2)CN(C(=O)c2ccco2)CC3)c(OC)c1OC	14	-14	-3	-3
O=C(c1cccnc1)N1CCC2(CC1)CC1(CO2)Nc2ccccc2-n2cccc21 (configuration not stated)	0	-10	93*	71*
O=C(OCc1cccc(Cl)c1)c1ccc2ccccc2n1	91*	21	11	25
CCc1nnc(-c2ccc(=O)n(CC(=O)Nc3cccc(C)c3)c2)o1	-10	-1	0	-3
Cc1cccc(C(=O)N2CCc3cc(-c4nc(NC(=O)C5(c6ccc(Cl)cc6)CCC5)sc4C)ccc32)c1	7	-79	33*	26
COC(=O)C1CCN(C(=O)CC[C@H]2CNC(=O)[C@@H]3[C@@H](CCN3C3CCCCC3)N2C)CC1	31*	-13	28	-50
Cc1nn(-c2cccc(C(F)(F)F)c2)c2c1C(c1ccccc1)N1C=C(Cl)C=C(Cl)C1=N2 (configuration not stated)	-10	-88	-106	35*
O=C(Nc1nnc(C2CC2)s1)c1ccc2c(=O)n3c(nc2c1)CCCCC3	-15	-42	-3	-7
O=C(CN1C(=O)CCCc2cc(S(=O)(=O)N3CCCCC3)ccc21)N1CCCCC1	-10	-8	-24	-10
CCOC(=O)c1cc2c(ccn2-c2ccc(F)cc2)n1CC(=O)N1CCN(C(=O)c2ccco2)CC1	18	45*	16	36*
O=C(COC(=O)c1cccc(S(=O)(=O)N2CCc3ccccc32)c1)Nc1ccc(F)cc1Cl	0	-38	-13	-25
O=C(Nc1cccnc1)C1CC2(CCN(C(=O)C3CC3)CC2)c2ccccc21 (configuration not stated)	-6	-3	-94	-17
COc1ccc(C(=O)Nc2cccc(S(=O)(=O)NC3=NCCCCC3)c2)cc1	40*	-9	-5	-4
CCn1cc(C(=O)NCc2ccc(F)cc2F)c(=O)c2ccc(C)nc21	21	24	24	41*
COc1ccc2cc3c(nc2c1)OC(=O)N(CCc1cccc(F)c1)C3	15	29	35*	56*
Cc1occc1-c1nnc(SCC(=O)Nc2ccc3[nH]c(=O)[nH]c3c2)n1C	-2	-14	-30	45*
Cc1ccc2c(c1)[nH]c1c(=O)n(CCCn3ccnc3)cnc12	8	19	18	16
COC(=O)c1cc2cc(NS(=O)(=O)c3ccc(Cl)cc3)ccc2s1	11	7	5	16
Cc1noc(C2CN(C(=O)/C=C/c3ccc4c(c3)OCO4)C2)n1	11	33*	-17	5
O=C(c1c(F)cccc1F)N1CCC[C@@H](Cn2nnc(-c3cccnc3)n2)C1	-2	-7	5	-6
SMILES	USP28 block	USP30 block	USP8 block	USP17 block
Cc1ccccc1NC(=O)Cn1cnc(NC(=O)c2ccccc2)n1	-5	2	-28	-4
COc1ccc2cc3c(nc2c1)OC(=O)N(Cc1ccc(F)cc1)C3	-1	15	-37	20
CSc1nnc(NC(=O)c2cc(-c3ccccc3O)n[nH]2)s1	.	.	7	20
Cc1cccnc1Nc1ccc(C2CN(Cc3ccnn3C)CCO2)nc1 (configuration not stated)	-6	-12	0	-3
O=C(NCc1ccccc1F)c1cnc2sccn2c1=O	-6	-10	-4	-11
O=S1(=O)[C@@H]2CCN(c3ncccn3)CC[C@@H]2CN1Cc1cccc(Cl)c1	1	6	-14	-7
CC(=O)c1c(O)cc2c(c1C)C(=O)CC(O)C2 (configuration not stated)	10	-64	5	19
COc1ccccc1CNC(=O)CCn1c(=O)c2ccccc2n(Cc2cccc([N+](=O)[O-])c2)c1=O	7	28	-4	6
c1ccc(-c2onc3c2CCCC3)cc1	35*	17	10	9
Cc1ccc(CNC(=O)c2ccc3ccnc(N4CCN(c5ccc(Cl)cc5)CC4)c3c2)cc1	1	-43	-11	-1
O=C1c2ccccc2S(=O)(=O)N1Cc1ccc2nonc2c1	37*	15	16	9
c1ccc2c(c1)nc1n2CCCN(Cc2ccc3c(c2)OCO3)C1	3	-6	-2	-3
CC(=O)Nc1ccc(Sc2ccc(C)cc2)cc1	7	-26	-47	-7
COc1ccc2occ(-c3ccc4c(c3)OCCO4)c(=O)c2c1	9	33*	13	16
CCOc1ccc2cc3c(nc2c1)OC(=O)N(Cc1ccc(OC)cc1)C3	14	38*	77*	27
COc1cccc(-n2c(O)c(C3NCCc4c3[nH]c3ccccc43)c(=O)[nH]c2=O)c1 (configuration not stated)	-17	-173	-335	-61
CCc1ccc(S(=O)(=O)N2CCC3(CC2)NCCN=C3NC2CCCC2)cc1	-1	-45	0	-2
Cc1ccccc1NC(=O)Cc1nc(-c2cccc3ccccc23)cs1	14	17	73*	47*
COc1ccc(C(=O)Nc2ccc3c(c2)Sc2ncccc2C(=O)N3C)cn1	65*	-35	-11	7
Cc1ccc(NC(=O)c2sc3ncn(CC(=O)N4CCN(c5ccccn5)CC4)c(=O)c3c2C)c(Br)c1	-11	-63	-11	59*
N=C1/C(=C/c2cn(Cc3ccc(F)cc3)c3ccccc23)C(=O)N=C2SC(Cc3ccccc3)=NN12	-23	-75	74*	.
COc1cnc(-c2ccccn2)nc1Sc1ccc(C)cc1	19	60*	-312	7
O=C(c1cc(-c2ccccc2)n[nH]1)N1CCC(Nc2cccnc2)C1 (configuration not stated)	-117	i	58*	-45
O=C(NCc1ccco1)C(=O)Nc1ccc(F)c(Cl)c1	-12	-11	0	35*
Cc1ccccc1C(=O)Nc1ccc(NC(=O)CN2CCOCC2)cc1	-20	-3	-1	-17
